Results from PubChem BioAssay (NCI).
Compounds without any hit were thinned out: in the full panel of roughly 79,000, 15% have a hit. The source made the active and inactive calls. No stated cut-off is given here; in the data, active means growth inhibition above about 70%; inactive means the rest.

What was measured:
[1] = NCI Yeast Anticancer Drug Screen. Data for the wt2 strain (AID 169);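 further: 0% = growth of vehicle-treated yeast cultures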; settings: S. cerevisiae wt2 strain growth inhibition, stronger effect = higher value
Summary of the method: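 Growth of compound-treated yeast is measured and expressed as inhibition relative to vehicle-only controls.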

[2] = NCI Yeast Anticancer Drug Screen. Data for the mlh1 strain (AID 171);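 further: 0% = growth of vehicle-treated control cultures of the same strain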; settings: S. cerevisiae mlh1 strain growth inhibition, stronger effect = higher value
Summary of the method: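 Test agents were incubated with yeast bearing a defined DNA damage repair or cell cycle control alteration; values are growth inhibition normalised to vehicle-treated cultures.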

[3] = NCI Yeast Anticancer Drug Screen. Data for the sgs1 strain (AID 173);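 further: 0% = growth of vehicle-only control cultures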; settings: S. cerevisiae sgs1 mutant, stronger effect = higher value
Summary of the method: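 Strain with an altered DNA repair or cell cycle pathway exposed to compound. Growth then measured. Value = inhibition versus vehicle control.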

[4] = NCI Yeast Anticancer Drug Screen. Data for the mlh1 rad18 strain (AID 175); settings: S. cerevisiae mlh1 rad18 strain growth inhibition, stronger effect = higher value
Summary of the method: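 A repair-deficient yeast strain is exposed to test compound, and growth is scored relative to vehicle-treated controls.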

[5] = NCI Yeast Anticancer Drug Screen. Data for the rad18 strain (AID 177); settings: S. cerevisiae rad18 mutant growth inhibition, stronger effect = higher value
Summary of the method: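 DNA-repair-defective yeast; compound treatment; growth inhibition scored against vehicle.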

[6] = NCI Yeast Anticancer Drug Screen. Data for the rad52 strain (AID 147);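 further: 0% = growth of vehicle-treated control cultures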; settings: S. cerevisiae rad52 mutant growth inhibition, stronger effect = higher value
Summary of the method: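 Growth of repair-deficient yeast cells was compared between compound-treated and vehicle-treated cultures to give percent inhibition.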

[7] = NCI Yeast Anticancer Drug Screen. Data for the wt1 strain (AID 149);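 further: 0% = growth of vehicle-treated wt1 cultures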; settings: S. cerevisiae wt1 strain (SPY 50644) growth inhibition, stronger effect = higher value
Summary of the method: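 Measured: growth of wt1 yeast under compound versus vehicle treatment, reported as inhibition.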

[8] = NCI Yeast Anticancer Drug Screen. Data for the rad50EPP+ strain (AID 151);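 further: 0% = growth of vehicle-treated control cultures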; settings: S. cerevisiae rad50 mutant strain, stronger effect = higher value
Summary of the method: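 Measured: growth inhibition of rad50EPP+ yeast. Reference: vehicle-treated controls. Screen uses strains with defined genetic alterations in DNA damage repair or cell cycle control.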

[9] = NCI Yeast Anticancer Drug Screen. Data for the mgt1 strain (AID 153); settings: S. cerevisiae mgt1 mutant growth inhibition, stronger effect = higher value
Summary of the method: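 Compounds were applied to mgt1 mutant yeast, and growth was then compared against vehicle-treated control cultures to give percent inhibition.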

[10] = NCI Yeast Anticancer Drug Screen. Data for the rad50 strain (AID 155);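 further: 0% = growth of vehicle-only cultures of the same strain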; settings: S. cerevisiae rad50 strain growth inhibition, stronger effect = higher value
Summary of the method: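 Growth of the mutant yeast was measured after compound exposure and referenced to vehicle-treated cultures.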

[11] = NCI Yeast Anticancer Drug Screen. Data for the mec2-1 strain (AID 157); settings: S. cerevisiae mec2-1 strain, stronger effect = higher value
Summary of the method: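 Compounds were applied to mec2-1 yeast cells. Their growth was then compared with that of vehicle-treated cultures to give growth inhibition.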

[12] = NCI Yeast Anticancer Drug Screen. Data for the rad14 strain (AID 159);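 further: 0% = growth of vehicle-treated control cultures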; settings: S. cerevisiae rad14 strain growth inhibition, stronger effect = higher value
Summary of the method: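 Here, inhibition of yeast growth was measured after compound exposure, using a strain with a genetic defect in DNA damage repair and vehicle-treated cultures as the reference.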

[13] = NCI Yeast Anticancer Drug Screen. Data for the sgs1 mgt1 strain (AID 161);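 further: 0% = growth of cultures given vehicle only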; settings: S. cerevisiae sgs1 mgt1 strain, stronger effect = higher value
Summary of the method: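 Yeast cells carrying a defined DNA-repair defect were exposed to test compounds. Growth inhibition was measured relative to vehicle-treated controls.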

[14] = NCI Yeast Anticancer Drug Screen. Data for the CLN2oe strain (AID 163);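 further: 0% = growth of vehicle-only control cultures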; settings: S. cerevisiae CLN2oe strain, stronger effect = higher value
Summary of the method: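 Cells of an engineered yeast line with disturbed cell-cycle regulation are treated with compound. Inhibition of growth is then calculated relative to the vehicle-treated reference.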

[15] = NCI Yeast Anticancer Drug Screen. Data for the cln2 rad14 strain (AID 165);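 further: 0% = growth equal to vehicle treated cultures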; settings: S. cerevisiae cln2 rad14 strain, stronger effect = higher value
Summary of the method: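 Strain: cln2 rad14 yeast, altered in cell cycle control and DNA damage repair. Read-out: growth inhibition vs vehicle.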

[16] = NCI Yeast Anticancer Drug Screen. Data for the bub3 strain (AID 167); settings: S. cerevisiae bub3 mutant strain, stronger effect = higher value
Summary of the method: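 Whole-cell yeast assay. The mutant strain was incubated with compounds, and growth inhibition was determined by comparison with vehicle-treated cells.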

[17] = at 5.0 µM (retest, dose inferred, filed as 0.5)
[18] = at 50.0 µM (retest, dose inferred, filed as 5.0)

Measured: growth inhibition

CCCN(CCC)CC(O)c1cc(-c2ccc(Cl)cc2)nc2c(C)c(Cl)ccc12 (stereo unspecified)
inactive: [1]; at 1.2 µM -3% | [1]; at 3.7 µM -7% | [2]; at 1.2 µM -3% | [2]; at 3.7 µM -2% | [3]; at 1.2 µM -2% | [3]; at 3.7 µM 3% | [4]; [17] 27% | [5]; at 1.2 µM -4% | [5]; at 3.7 µM -5%
active: [1]; at 11.0 µM 99% | [1]; at 33.0 µM 97% | [1]; at 100.0 µM 96% | [2]; at 11.0 µM 99% | [2]; at 33.0 µM 98% | [2]; at 100.0 µM 95% | [3]; at 11.0 µM 98% | [3]; at 33.0 µM 97% | [3]; at 100.0 µM 95% | [4]; [18] 96% | [4]; at 50.0 µM 98.7% | [5]; at 11.0 µM 98% | [5]; at 33.0 µM 96% | [5]; at 100.0 µM 94%

O=C(NCCCCCCCN1CCCCCCC1)C(C1CCCCC1)C1CCCCC1
inactive: [6]; at 1.2 µM 40% | [6]; at 3.7 µM 52% | [7]; at 1.2 µM 18% | [7]; at 3.7 µM 26% | [7]; at 11.0 µM 61% | [8]; at 1.2 µM 0% | [8]; at 3.7 µM -1% | [8]; at 11.0 µM 4% | [8]; at 33.0 µM 16% | [8]; at 100.0 µM 41% | [9]; at 1.2 µM 64% | [10]; at 1.2 µM 41% | [10]; at 3.7 µM 45% | [10]; [17] 35% | [11]; at 1.2 µM 43% | [11]; at 3.7 µM 39% | [11]; [17] 29% | [13]; [17] 36% | [14]; at 1.2 µM 53% | [14]; at 3.7 µM 65% | [15]; [17] 62% | [16]; at 1.2 µM 65% | [16]; at 3.7 µM 66% | [16]; [17] 27% | [1]; at 1.2 µM 37% | [1]; at 3.7 µM 56% | [2]; at 1.2 µM 44% | [2]; at 3.7 µM 48% | [3]; at 1.2 µM 59% | [3]; at 3.7 µM 67% | [4]; [17] 17% | [5]; at 1.2 µM 51% | [5]; at 3.7 µM 64%
active: [6]; at 11.0 µM 89% | [6]; at 33.0 µM 98% | [6]; at 100.0 µM 99% | [7]; at 33.0 µM 97% | [7]; at 100.0 µM 98% | [9]; at 3.7 µM 83% | [9]; at 11.0 µM 97% | [9]; at 33.0 µM 98% | [9]; at 100.0 µM 99% | [10]; at 11.0 µM 81% | [10]; at 33.0 µM 98% | [10]; [18] 99% | [10]; at 50.0 µM 99.3% | [10]; at 100.0 µM 98% | [11]; at 11.0 µM 85% | [11]; at 33.0 µM 98% | [11]; [18] 97% | [11]; at 50.0 µM 94.2% | [11]; at 100.0 µM 99% | [12]; at 1.2 µM 72% | [12]; at 3.7 µM 75% | [12]; at 11.0 µM 97% | [12]; at 33.0 µM 99% | [12]; at 100.0 µM 99% | [13]; [18] 98% | [13]; at 50.0 µM 99% | [14]; at 11.0 µM 92% | [14]; at 33.0 µM 97% | [14]; at 100.0 µM 98% | [15]; [18] 98% | [15]; at 50.0 µM 96.5% | [16]; at 11.0 µM 95% | [16]; at 33.0 µM 97% | [16]; [18] 99% | [16]; at 50.0 µM 99% | [16]; at 100.0 µM 98% | [1]; at 11.0 µM 95% | [1]; at 33.0 µM 98% | [1]; at 100.0 µM 99% | [2]; at 11.0 µM 95% | [2]; at 33.0 µM 98% | [2]; at 100.0 µM 99% | [3]; at 11.0 µM 95% | [3]; at 33.0 µM 98% | [3]; at 100.0 µM 99% | [4]; [18] 98% | [4]; at 50.0 µM 99.2% | [5]; at 11.0 µM 92% | [5]; at 33.0 µM 97% | [5]; at 100.0 µM 98%
